Results filed as inconclusive are left out. Unmarked numbers belong to inactive results. The source made the active and inactive calls. The call rests on the fitted dose curve; in most records, active means well fitted curve in the direction sought with a large enough effect in the repeat runs; inconclusive means weak or mixed curves; inactive means no such curve, though single readings can be large; an effect the other way counts as inactive or inconclusive.

Assay [1] in a line: qHTS RealTime-Glo MT Cell Viability Assay in HEK293 cells - 40 hour (AID 1224874). Further: nearly all actives have a fitted effect of over 50% in size. The conditions noted are these: RealTime-Glo luminescence; max response: stronger effect = lower value. The method, boiled down: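 Kinetic, non-lysing viability readout. Seed HEK293 (600/well) with reagent, incubate 5 h at 37 C/5% CO2, pin 23 nL compound in DMSO, incubate at 37 C, read luminescence at 0, 8, 16, 24, 32, 40 h.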
A general note: qHTS replaces the single test concentration by a dilution series.

Assay [2] can be described thus: A CellTox Green Cytotoxicity Assay to monitor cytotoxicity in HEK293 cells - 24 hour (AID 1224875). Further: nearly all actives have a fitted effect of over 45% in size. Further: potency means the concentration at half of the fitted maximal effect. On activity change: series mostly up to about 77 µM. The method, boiled down:
(§1)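 Real-time, in one plate: 600 HEK293 cells/well with dead-cell DNA dye, pinned compound after 5 h, 37 C incubation over 40 h; viable cells give no appreciable fluorescence.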

Assay [3] in a line: A CellTox Green Cytotoxicity Assay to monitor cytotoxicity in HepG2 cells - 16 hour (AID 1224876). Further: nearly all actives have a fitted effect of over 45% in size. The essentials:
(§2)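 Cytotoxicity was tracked as dead-cell DNA fluorescence in HepG2 cells treated with test compounds at 37 C; each time-point value comes from one kinetic series spanning 0, 8, 16, 24, 32 and 40 h.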

A short description of assay [4]: qHTS RealTime-Glo MT Cell Viability Assay in HepG2 cells - 32 hour (AID 1224877). Further: nearly all actives have a fitted effect of over 55% in size. The essentials: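 HepG2 cells were seeded at 600 cells/well together with NanoLuc luciferase and a cell-permeant prosubstrate, preincubated 5 h at 37 C/5% CO2, then pin-dosed with compounds in DMSO. Nonlytic luminescence from viable cells was read at each time point.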
Assay [5] is described as follows: A CellTox Green Cytotoxicity Assay to monitor cytotoxicity in HepG2 cells - 24 hour (AID 1224878). Further: nearly all actives have a fitted effect of over 45% in size. The method, boiled down: as §2
The nature of assay [6]: A CellTox Green Cytotoxicity Assay to monitor cytotoxicity in HepG2 cells - 40 hour (AID 1224879). Further: nearly all actives have a fitted effect of over 40% in size. The method, boiled down:
as §2

Assay [7] is described as follows: A CellTox Green Cytotoxicity Assay to monitor cytotoxicity in HEK293 cells - 40 hour (AID 1224871). Further: nearly all actives have a fitted effect of over 45% in size. Further: potency means the concentration at half of the fitted maximal effect. The method, boiled down: as §1
Assay [8] is described as follows: qHTS RealTime-Glo MT Cell Viability Assay in HEK293 cells - 16 hour (AID 1224872). Further: top concentration of the series differs between compounds; nearly all actives have a fitted effect of over 50% in size. The essentials: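 HEK293 cells were seeded at 600 cells/well together with NanoLuc luciferase and cell-permeant prosubstrate, preincubated 5 h at 37 C/5% CO2, then given compound in DMSO by pintool. Luminescence from viable-cell prosubstrate reduction was read repeatedly over 40 h.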

Assay [9] is described as follows: qHTS RealTime-Glo MT Cell Viability Assay in HepG2 cells - 8 hour (AID 1224873). Further: nearly all actives have a fitted effect of over 55% in size. The method, boiled down:
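HepG2 cells (600/well) mixed with RealTime-Glo MT reagent, settled 5 h at 37 C/5% CO2 before compound addition. Nonlytic NanoLuc luminescence from viable-cell prosubstrate reduction read repeatedly during 40 h treatment at 37 C.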
On the % scale 0 is the no-effect control and ±100 the full control effect.

In the case of `Brc1c(Br)c(Br)c(Br)c(Br)c1Br`, in [1], the max response was 23.1%. Also, the activity change in assay [2] was 5.24% [at 6.97 µM, stronger effect = higher value]. In addition, the cytotoxicity increase was -7.6% [at 6.97 µM] in assay [3] and -0.0521% [at 6.97 µM] in [6]. Besides, in assay [4], the activity change, negative = cytotoxic was -8.23% [at 6.97 µM]. In [5], the cytotoxicity is -0.215% [at 6.97 µM].

For the compound `CC[C@H](N)c1ccccc1`, the max response in [1] is 5.02%. The Potency entry in [2], in assay [3], in [4], in assay [5] and in assay [6] was “inactive” each time.

As for `CCCC(C)(COC(N)=O)COC(N)=O`, the Potency entry in [7], in assay [8], in assay [2], in assay [3], in assay [5] and in assay [6] was “inactive” in each case. In assay [9], the call was inactive.

In the case of `O=C(O)CBr`, the Potency result in [8], in assay [2], in [3], in [4] and in assay [5] was “inactive” each time. Moreover, the compound was classed as inactive in [9]. In [1], the max response was -0.861%.

As to `CN1COCN(Cc2cnc(Cl)s2)/C1=N\[N+](=O)[O-]`, the result in assay [9] was inactive. Also, the Potency entry in assay [2], in assay [3], in [4], in assay [5] and in assay [6] was “inactive” each time.

Turning to `O=C1CCCCC1Cl` (configuration not stated), the Potency entry in [7], in [8], in assay [2], in assay [3], in assay [5] and in assay [6] was “inactive” in each case. Also, the compound was classed as inactive in assay [9]. In assay [1], the max response is 11.3%.

In the case of `CCCC[N+](=O)[O-]`, the Potency entry in assay [7], in assay [8], in [2], in assay [3], in assay [4] and in assay [5] was “inactive” each time. Also, in [6], the Potency result was “inactive”. Also, in assay [9], the result was inactive. Moreover, in [1], the max response is 1.79%.

`COC1=CC(=O)O[C@@H](/C=C/c2ccccc2)C1`: the Potency result in [7], in assay [2], in assay [3], in assay [4], in assay [5] and in assay [6] was “inactive” each time. Moreover, the result in assay [9] was inactive.

`CCCCCCCCSC(=O)Oc1cc(Cl)nnc1-c1ccccc1`: the Potency result in assay [7], in assay [2], in [3], in assay [4], in assay [5] and in [6] was “inactive” each time. In [9], the result was inactive. Besides, in [1], the max response was 6.25%.

`Clc1cc2c(cc1Cl)Oc1cc(Cl)c(Cl)cc1O2`: the cytotoxicity increase was -35.9% [at 0.29 µM] in assay [7] and -1.02% [at 0.29 µM] in assay [3]. In assay [9], the viability change, negative = cytotoxic is 0.0568% [at 0.29 µM]. For the same compound, the activity change in [2] was -30.3% [at 0.29 µM, stronger effect = higher value]. Moreover, the activity change, negative = cytotoxic in assay [4] was 1.14% [at 0.29 µM]. In addition, the cytotoxicity in [5] was 2.11% [at 0.29 µM].

On to `CCOC(=O)C(Cl)Cc1cc(-n2nc(C)n(C(F)F)c2=O)c(F)cc1Cl` (configuration not stated), for which the Potency result in [7], in assay [2], in assay [3], in [4], in assay [5] and in [6] was “inactive” each time.

Take `COc1ccc(CN2CCNCC2)c(OC)c1OC`: the Potency entry in [7], in assay [8], in assay [2], in assay [3], in [4] and in [6] was “inactive” in each case. Also, in [9], the compound was classed as inactive. In [1], the max response was 5.58%.

Turning to `CNC(=O)O/N=C(/CSC)C(C)(C)C`, the Potency result in assay [7], in [8], in [2], in assay [3], in assay [4] and in assay [5] was “inactive” each time. Also, in assay [6], the Potency result was “inactive”. In addition, in assay [9], the compound was called inactive. Also, the max response in assay [1] is -0.61%.

Consider `Cc1ccc(Cl)c(O)c1`, for which the Potency result in assay [7], in [8], in [2], in assay [3] and in [5] was “inactive” in each case. The call in assay [9] was inactive. In addition, the max response in assay [1] is 1.02%.

In the case of `COP(=O)(OC)O/C(C)=C/C(=O)N(C)C`, the Potency entry in assay [8], in assay [2], in [3], in assay [4], in assay [5] and in assay [6] was “inactive” throughout. Further, the compound was classed as inactive in assay [9]. For the same compound, the max response in [1] was 13.5%.

For the compound `CCN1CCCC1CNC(=O)C(O)(c1ccccc1)c1ccccc1` (configuration not stated), the Potency entry in assay [8], in assay [2], in assay [3], in [4], in [5] and in [6] was “inactive” each time. Further, the result in [9] was inactive. The max response in assay [1] is -2.61%.

With `Clc1ccc(C(Cl)(Cl)Cl)cn1`, the Potency in assay [7] and in assay [2] was 34.7 µM (active) in each case. Further, the Potency entry in assay [8], in [3], in assay [4] and in assay [6] was “inactive” each time. The outcome in assay [9] was inactive. Further, in assay [1], the max response is 1.5%.

Take `ClCC1CO1` (configuration not stated): the Potency entry in assay [7], in assay [8], in [2], in assay [3], in [4] and in [5] was “inactive” throughout. In addition, in assay [6], the Potency result was “inactive”. In addition, the max response in assay [1] is -2.45%.

As to `COC(=O)c1ccc(CBr)cc1`, the Potency entry in [7], in [8], in [2], in assay [3], in assay [4] and in [5] was “inactive” throughout. Also, the Potency result in [6] was “inactive”. The call in assay [9] was inactive. In addition, in assay [1], the max response is 3.15%.

Regarding `O=c1[nH]c2ccccc2o1`, the Potency entry in [7], in [2], in assay [3], in [4] and in [6] was “inactive” throughout. Further, in [1], the max response is -0.283%.

Consider `CCNc1nc(NCC)nc(SC)n1`, for which the Potency result in assay [8], in assay [2], in [3], in assay [4], in assay [5] and in [6] was “inactive” each time. Also, the compound was called inactive in [9].

On to `O=CCCl`, for which the Potency result in assay [7], in [8], in [2], in [3], in assay [5] and in assay [6] was “inactive” each time. Besides, the compound was classed as inactive in assay [9]. Moreover, the max response in assay [1] was 6.03%.

On to `CCOP(=O)(CN(CCO)CCO)OCC`, for which the Potency entry in assay [7], in [2], in assay [3], in assay [4], in [5] and in assay [6] was “inactive” throughout. In addition, the outcome in assay [9] was inactive. In addition, in [1], the max response was 1.2%.

Turning to `BrCc1ccc(Br)cc1`, the Potency entry in assay [8], in assay [2], in assay [3], in [5] and in assay [6] was “inactive” each time. Besides, in [9], the compound was called inactive. Moreover, the max response in assay [1] is 4.4%.
